# Target: TevN201-ZFE-6xHis (I-TevI 1-201 fused to ryA zinc finger) (synthetic (bacteriophage T4 I-TevI …))
# Experiment: cleavage_in_vitro; 10 mM MgCl2, 100 mM NaCl, pH 8.0, 37 C
# Details: tags: C-terminal 6xHis; dsDNA, one strand shown
# Method: Single time-point cleavage assays to determine the EC_{0.5max} of N201 Tev-ZFE were performed in buffer containing 20 mM Tris-HCl pH 8.0, 100 mM NaCl, 10 mM MgCl₂, 5% glycerol, 1 mM DTI and 10 nM pTZHS1.33. Reactions were incubated for 3 minutes at 37° C., stopped with 5 μl stop solution (100 mM EDTA, 40% glycerol, and bromophenol blue), and electrophoresed on a 1% agarose gel prior to staining with ethiduium bromide and analysis on an AlphaImager™3400 (Alpha Innotech). The EC_{0.5max} was determined by fitting the data to the equation
# Cleavage assays were performed with wild type and mutant substrates and increasing concentrations of TevN201-ZFE to determine the amount of protein required for half-maximal cleavage (EC_{0.5max}). […] The greater substrate discrimination observed in the genetic assay likely reflects lower in vivo protein concentrations than those used for in vitro cleavage assays. […] Although the BmoN221-ZFE substrate specificity was not tested extensively, it was shown that the chimeric endonuclease cleaved the Bmo-ryA substrate plasmid, but not the target-less control plasmid.
row,Sequence,binding signal
1,CTAGACAACACTCAGTAGATGTTTTCTTGGGTCTACCGTCCCACGCCGCATG,~4.7 fold higher EC0.5max vs TZ1.33
2,CTAGAAAACACTCAGTAGATGTTTTCTTGGGTCTACCGTCCCACGCCGCATG,~60 fold higher EC0.5max vs TZ1.33
